Source: PubChem
EWS-Fli inh: blocks EWS/Fli oncoprotein-driven transcription. A673 NR0B1-luciferase reporter, viability-normalised. inhibition, % at 12.6 µM. actives 0.67% (n = 350,000). AID 651661;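 active = mean inhibition of at least 50% after viability correction, with every replicate also passing that limit; inconclusive = mean reaches 50% but only one of two replicates passes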;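 note: firefly luciferase signal divided by Alamar Blue viability fluorescence both relative to DMSO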
KKLEB cytotox: counter-screen for CF NF-kB inhibitors: cytotoxicity | KKLEB CF airway cells viability, ATPlite luminescence, overnight; stronger effect = lower value; cells stimulated with P. aeruginosa culture filtrate | actives 0.36% (n = 360,000) | activity change (cytotoxicity), % at 5 µM | AID 602141;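 active = corrected activity change at or below -50% at 5 µM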
PAX8 inh HTS: PAX8 transcriptional activity inhibition | RMG-I TPO-luciferase reporter, SteadyGlo, 24 h | inhibition, % at 12.6 µM | AID 652154 | actives 1.2% (n = 360,000);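 active = mean replicate inhibition at least 60% with every replicate also reaching 60%; inconclusive = only one of the two criteria is met; inactive = mean below 60% and not all replicates reaching 60%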;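 note: luciferase light reporting Pax8 driven TPO promoter activity; plate controls were median of neutral control wells for no effect and mitoxantrone controls for full effect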
CF NFkB inh: inhibitors of cystic fibrosis induced NF-kB; inhibition, % at 5 µM; KKLEB NF-kB-GFP reporter, PAF-induced, GFP fluorescence overnight; AID 588850; actives 0.86% (n = 360,000);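 active = at least 50% inhibition at 5 µM, scaled per plate between neutral and stimulator controls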;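 note: PAF is a Pseudomonas aeruginosa culture filtrate used as stimulus; plate controls were PAF-stimulated DMSO wells for no effect and unstimulated DMSO wells for full effect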
HIF-2a block: inhibitors of HIF-2a | 786-0 RCC cells HIF-2a reporter, luciferase luminescence, overnight | inhibition, % at 18.8 µM | actives 0.72% (n = 360,000);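 active = inhibition of the luminescence signal of 40% or more relative to plate controls, in a single-dose primary screen at 18.75 µM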
Active calls of the source: *. Shown are actives, neighbours in structure and some others; about 2.1% of the full set was active somewhere.

COCC#Cc1ccc2c(c1)O[C@H](CN(C)C(=O)Nc1ccc(OC)cc1)[C@H](C)CN([C@@H](C)CO)S2(=O)=O was read as EWS-Fli inh 1.
Screening COc1cc(/C=C/C(=O)c2ccc(F)cc2)cc(OC)c1OC returned EWS-Fli inh 9, KKLEB cytotox 3, PAX8 inh HTS -4, CF NFkB inh 10 and HIF-2a block 39.
For O=C(O)CCCCCN1C(=O)/C(=C/c2cn(-c3ccccc3)nc2-c2cccs2)SC1=S the results were EWS-Fli inh 9, KKLEB cytotox -9, PAX8 inh HTS 11, CF NFkB inh 68* and HIF-2a block -11.
For C=CC(=O)N1C/C(=C/c2ccccc2)C(=O)/C(=C\c2ccccc2)C1 the results were EWS-Fli inh 72*, KKLEB cytotox -42, PAX8 inh HTS 80*, CF NFkB inh 81* and HIF-2a block 91*.
For C[C@@H]1CCCCO[C@@H](CN(C)CC2CC2)[C@@H](C)CN([C@H](C)CO)C(=O)c2cc(NS(=O)(=O)c3ccccc3)ccc2O1 the results were PAX8 inh HTS -4.
For CC(=O)Nc1ccc(/C=C2\CCc3ccccc3C2=O)cc1 the results were EWS-Fli inh -2, KKLEB cytotox -57*, PAX8 inh HTS -117, CF NFkB inh 4 and HIF-2a block -234.
O=C(O)c1cc(N=Nc2c(O)ccc3ccccc23)cc(C(=O)O)c1 was read as EWS-Fli inh -17, KKLEB cytotox -10, PAX8 inh HTS -14, CF NFkB inh 5 and HIF-2a block 17.
Screening COc1ccccc1-c1ccc2c(c1)[C@@H]1[C@@H](CCN1S(=O)(=O)c1ccccc1F)[C@H](CO)N2 returned EWS-Fli inh 18 and PAX8 inh HTS 81*.
Screening CCN(CC)CCCNc1ccc(-c2nnc(-c3ccc(OCC(C)C)cc3)o2)cn1 returned EWS-Fli inh 61*, KKLEB cytotox -19, PAX8 inh HTS 42, CF NFkB inh 3 and HIF-2a block 16.
For CCN=C1S/C(=C\c2cn(CC(=O)NCc3ccco3)c3ccccc23)C(=O)N1CC the results were EWS-Fli inh 44, KKLEB cytotox 5, PAX8 inh HTS 78*, CF NFkB inh 16 and HIF-2a block 5.
Screening O=C(/C=C/c1cccc(F)c1)N1CCN(c2ccccn2)CC1 returned EWS-Fli inh -4, KKLEB cytotox -7, PAX8 inh HTS -22, CF NFkB inh -7 and HIF-2a block -42.
`C[C@H]1CCCCO[C@H](CN(C)C(=O)Nc2cccc3ccccc23)[C@@H](C)CN([C@@H](C)CO)C(=O)c2cc(NS(=O)(=O)c3ccc(Cl)cc3)ccc2O1` gave EWS-Fli inh 15 and PAX8 inh HTS 82*.
Screening O=C(c1ccc(Cl)cc1)C(CN1CCCC1)c1ccccc1 (stereo unspecified) returned EWS-Fli inh 65*, KKLEB cytotox -60*, PAX8 inh HTS 48, CF NFkB inh 69* and HIF-2a block 37.
C[C@@H]1CN([C@@H](C)CO)C(=O)c2cc(/C=C/c3ccccc3)cnc2O[C@H]1CN(C)C(=O)C1CC1 was read as EWS-Fli inh -7.
`Cc1cccc(Cn2c(Cc3ccccc3)nc3ccccc32)c1` gave EWS-Fli inh 11, KKLEB cytotox -11, PAX8 inh HTS 69*, CF NFkB inh -14 and HIF-2a block 8.
Screening COC/C=C/C1=CC2=CC(=O)C(C)(OC(=O)c3cnc4ccccc4n3)C(=O)C2=CN1Cc1ccccc1 (stereo unspecified) returned EWS-Fli inh -2, KKLEB cytotox 6, PAX8 inh HTS 80*, CF NFkB inh -1 and HIF-2a block 13.
`COc1ccc(NC(=O)N2CC3(C2)CN(CC2CC2)[C@@H](CO)c2c3c3ccc(OC)cc3n2C)cc1` gave EWS-Fli inh -1 and PAX8 inh HTS -17.
For O=C(COC(=O)c1cc([N+](=O)[O-])ccc1N1CCOCC1)Nc1ccc(Cl)cn1 the results were KKLEB cytotox -15, PAX8 inh HTS 61*, CF NFkB inh 22 and HIF-2a block 13.
C[C@H](CO)N1C[C@H](C)[C@@H](CN(C)Cc2ccc(Cl)c(Cl)c2)OCCCC[C@H](C)Oc2ccc(NC(=O)Nc3ccc(C(F)(F)F)cc3)cc2C1=O was read as EWS-Fli inh -1 and PAX8 inh HTS 84*.
Screening Cc1ccc(S(=O)(=O)N(C)C[C@@H]2OCCCC[C@H](C)Oc3ccc(NS(=O)(=O)c4cccs4)cc3C(=O)N([C@H](C)CO)C[C@@H]2C)cc1 returned EWS-Fli inh 0 and PAX8 inh HTS 67*.
Cc1ccc(C(=O)Nc2nc(-c3ccccn3)cs2)cc1S(=O)(=O)N1CCOCC1 was read as EWS-Fli inh 15, KKLEB cytotox -7, PAX8 inh HTS 82*, CF NFkB inh 8 and HIF-2a block 2.
O=C(O)CCC(=O)Nc1cccc(-c2csc(-c3ccccc3)n2)c1 was read as EWS-Fli inh 39, KKLEB cytotox 5, PAX8 inh HTS -1, CF NFkB inh 14 and HIF-2a block 83*.
`COc1ccc(CN2[C@@H](CO)[C@@H]3c4ccccc4NC[C@@H]32)cc1` gave EWS-Fli inh -2 and PAX8 inh HTS 20.
`N#C/C(=C/c1cn(-c2ccccc2)nc1-c1cccc(S(=O)(=O)N2CCOCC2)c1)C(=O)NCc1ccco1` gave EWS-Fli inh -7, KKLEB cytotox -57*, PAX8 inh HTS -19, CF NFkB inh 51* and HIF-2a block 9.
For CC(=O)Nc1ccc(Nc2nc(-c3c(C)nc4ccccn34)cs2)cc1 the results were EWS-Fli inh 57*, KKLEB cytotox 9, PAX8 inh HTS 39, CF NFkB inh -3 and HIF-2a block -21.
C=CCn1c(C)cc(C(=O)COC(=O)c2ccc(N)c([N+](=O)[O-])c2)c1C was read as EWS-Fli inh -158, KKLEB cytotox -2, PAX8 inh HTS -115, CF NFkB inh 1 and HIF-2a block -232.
`COc1ccc(/C=C2\SC(N)=NC2=O)cc1` gave EWS-Fli inh -22, KKLEB cytotox -4, PAX8 inh HTS -4, CF NFkB inh 16 and HIF-2a block -51.
Screening O=S(=O)(Nc1ccc(NS(=O)(=O)c2ccccc2)c2ccccc12)c1ccccc1 returned EWS-Fli inh 7, KKLEB cytotox 5, PAX8 inh HTS -6, CF NFkB inh -11 and HIF-2a block 9.
For COc1ccc(-c2ccc3c(c2)S(=O)(=O)c2cccc(C(=O)NCc4ccccc4Cl)c2C3=O)cc1OC the results were EWS-Fli inh -2, KKLEB cytotox -6, PAX8 inh HTS -15, CF NFkB inh 17 and HIF-2a block -32.
CN1C(=O)c2cc(NC(=O)c3ccc(F)cc3)ccc2OC[C@@H]2O[C@@H](CC(=O)NC3CCC3)CC[C@@H]21 was read as EWS-Fli inh 0 and PAX8 inh HTS 0.
`C[C@H](O)C#Cc1ccc2c(c1)O[C@@H](CN(C)Cc1ccc(-c3ccccc3)cc1)[C@@H](C)CN([C@H](C)CO)S2(=O)=O` gave EWS-Fli inh 20 and PAX8 inh HTS 94*.
For O=C1N[C@@H](Cc2c[nH]c3ccccc23)COC(=O)[C@H](Cc2ccc(F)cc2)C/C=C\C[C@H]1CC(=O)N(CCO)Cc1ccccc1 the results were EWS-Fli inh 3, KKLEB cytotox 7, PAX8 inh HTS 12, CF NFkB inh -15 and HIF-2a block 14.
CC(NC(=O)c1ccc([N+](=O)[O-])cc1Cl)C1CC2CCC1C2 (stereo unspecified) was read as EWS-Fli inh -16, KKLEB cytotox 3, PAX8 inh HTS -8, CF NFkB inh 16 and HIF-2a block -67.
